Results on five compounds are retold here after PubChem BioAssay (NCATS).

The target in assay [1] is ATP-dependent 6-phosphofructokinase (Trypanosoma brucei brucei) (UniProt O15648). In words: qHTS Assay to Find Inhibitors of T. brucei phosphofructokinase: hit validation (AID 492961).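 Also: luminescence reports ADP formed as PFK phosphorylates fructose-6-phosphate with ATP; % is scaled to controls: 0 for no effect and ±100 for the full control effect.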 An outline of the steps: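 Compounds titrated; %activity normalized to 0x and 1x enzyme controls, curve-fitted. Readout: ADP-Glo luminescence after 45 min room-temperature reaction of 1.25 nM PFK, 0.1 mM ATP, 0.5 mM F6P, pH 8.0.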
Chain of ATP-dependent 6-phosphofructokinase (Trypanosoma brucei brucei) (O15648 whole entry, looked up): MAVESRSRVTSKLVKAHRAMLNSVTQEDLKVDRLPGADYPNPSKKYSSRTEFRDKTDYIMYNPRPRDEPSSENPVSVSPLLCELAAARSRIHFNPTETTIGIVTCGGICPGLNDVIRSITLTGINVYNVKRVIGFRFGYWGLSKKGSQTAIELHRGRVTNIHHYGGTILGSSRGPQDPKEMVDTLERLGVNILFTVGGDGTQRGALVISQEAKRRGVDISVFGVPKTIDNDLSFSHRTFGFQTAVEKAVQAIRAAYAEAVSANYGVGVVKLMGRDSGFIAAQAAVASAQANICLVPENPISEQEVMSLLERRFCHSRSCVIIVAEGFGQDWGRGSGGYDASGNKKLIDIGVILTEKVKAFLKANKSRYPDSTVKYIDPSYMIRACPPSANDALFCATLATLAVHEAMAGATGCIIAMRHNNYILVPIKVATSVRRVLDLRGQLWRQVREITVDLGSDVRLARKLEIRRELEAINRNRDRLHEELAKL
(Quantitative high-throughput screening tests each substance at several concentrations.)

A short description of assay [2]: qHTS profiling for inhibitors of Plasmodium falciparum proliferation (AID 504749). Also: potency is read from the fitted curve at half-maximal effect.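 As to activity, negative = inhibition: 0% = DMSO vehicle and full inhibition = artemisinin control.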 As to all read-outs here: nearly all actives have a fitted effect of over 60% in size. To be noted: P. falciparum in erythrocytes, SYBR Green DNA, 72 h; for activity, negative = inhibition: at 28.7 µM (top of the series). An outline of the steps:
(§1)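 Each compound contacts P. falciparum-infected red blood cells for 72 h at 37 C; lysis buffer (Tris, EDTA, saponin, Triton X, SYBR Green I) is added and fluorescence measured next morning; values normalized to controls.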

The next assay deals with 3D7. The description is as above. To be noted: P. falciparum in erythrocytes, SYBR Green DNA, 72 h; series mostly up to 28.7 µM. In a few lines:
as §1

Another assay has as its system ATS189. Described as above. To be noted: P. falciparum in erythrocytes, SYBR Green DNA, 72 h; series mostly up to 28.7 µM. An outline of the steps:
as §1

The next assay deals with CP185. The description is as above. Conditions: P. falciparum in erythrocytes, SYBR Green DNA, 72 h; series mostly up to 28.7 µM. In a few lines: as §1
For the next assay, the system named is CP191. Described as above. Conditions: P. falciparum in erythrocytes, SYBR Green DNA, 72 h; series mostly up to 28.7 µM. In a few lines: as §1
The test system of the next assay is CP192. The assay is described as above. Conditions: P. falciparum in erythrocytes, SYBR Green DNA, 72 h; series mostly up to 28.7 µM. An outline of the steps: as §1
The test system of the next assay is CP194. The assay is described as above. To be noted: P. falciparum in erythrocytes, SYBR Green DNA, 72 h; series mostly up to 28.7 µM. An outline of the steps: as §1
The next assay deals with CP211. The description is as above. To be noted: P. falciparum in erythrocytes, SYBR Green DNA, 72 h; series mostly up to 28.7 µM. An outline of the steps:
as §1

Another assay has as its system CP217. The assay is described as above. Conditions: P. falciparum in erythrocytes, SYBR Green DNA, 72 h; series mostly up to 28.7 µM. In a few lines: as §1
A further assay concerns CP238. The description is as above. Conditions: P. falciparum in erythrocytes, SYBR Green DNA, 72 h; series mostly up to 28.7 µM. An outline of the steps: as §1
A further assay has as its system CP252. The assay is described as above. To be noted: P. falciparum in erythrocytes, SYBR Green DNA, 72 h; series mostly up to 28.7 µM. In a few lines:
as §1

For another assay, the system named is CP262. The assay is described as above. Conditions: P. falciparum in erythrocytes, SYBR Green DNA, 72 h; series mostly up to 28.7 µM. An outline of the steps:
as §1

Another assay relates to CP265. Described as above. To be noted: P. falciparum in erythrocytes, SYBR Green DNA, 72 h; series mostly up to 28.7 µM. An outline of the steps: as §1
The subject of the next assay is CP269. Described as above. To be noted: P. falciparum in erythrocytes, SYBR Green DNA, 72 h; series mostly up to 28.7 µM. An outline of the steps: as §1
In the next assay the test system is CP286. The assay is described as above. Conditions: P. falciparum in erythrocytes, SYBR Green DNA, 72 h; series mostly up to 28.7 µM. In a few lines:
as §1

The test system of the next assay is CP329. The assay is described as above. Conditions: P. falciparum in erythrocytes, SYBR Green DNA, 72 h; series mostly up to 28.7 µM. In a few lines: as §1
For a further assay, the system named is Dd2. Described as above. Conditions: P. falciparum in erythrocytes, SYBR Green DNA, 72 h; series mostly up to 28.7 µM. An outline of the steps: as §1
Another assay concerns ECU. The description is as above. To be noted: P. falciparum in erythrocytes, SYBR Green DNA, 72 h; series mostly up to 28.7 µM. In a few lines:
as §1

The next assay concerns FAB9. The description is as above. To be noted: P. falciparum in erythrocytes, SYBR Green DNA, 72 h; series mostly up to 28.7 µM. In a few lines: as §1

Records with an inconclusive call do not appear. Values without a mark were called inactive. Calls of active or inactive are those of the source. Calls follow the shape of the dose curve; as a rule, active = well fitted curve in the direction sought with a large enough effect; inconclusive = small, poorly fitted or top-dose-only effect, or another doubt; inactive = no such curve, though single readings can be large; an effect the other way counts as inactive or inconclusive.

Consider `C[C@@H]1CC2C3CCC4=CC(=O)C=C[C@]4(C)[C@@]3(F)[C@@H](O)C[C@]2(C)[C@@]1(O)C(=O)COC(=O)c1cccc(S(=O)(=O)O)c1` (stereo partly drawn), for which the Potency entry (in [1]; in the assay on 3D7; in the assay with ATS189; in the assay on CP185; with CP191; in the assay with CP192) was “inactive” throughout. The Potency entry with CP194, in the assay with CP211, with CP217, with CP238, with CP252 and in the assay on CP262 was “inactive” each time. In addition, the Potency entry in the assay on CP265, in the assay on CP269, in the assay on CP286, with CP329, in the assay on Dd2 and in the assay with ECU was “inactive” in each case. The Potency result in the assay on FAB9 is “inactive”. Also, the activity, negative = inhibition was 4.33% in assay [2] (parasite line A) and -2.2% in [2] (parasite line B).
Consider `C[C@]12CC[C@@H]3c4ccc(O)cc4C[C@@H](CCCCCCCCCS(=O)CCCC(F)(F)C(F)(F)F)C3[C@@H]1CC[C@@H]2O` (stereo partly drawn), for which the Potency entry (in [1]; in the assay on CP262) was “inactive” in each case. Moreover, the Potency in assay [2] (parasite line A) was 11.2 µM (active); in assay [2] (parasite line B), 10 µM (active); with 3D7, 10 µM (active); in the assay with ATS189, 7.94 µM (active); in the assay with CP185 it was 8.91 µM (active); with CP191, 7.94 µM (active). The Potency is 8.91 µM (active) with CP217; 7.94 µM (active) in the assay on CP238; 8.91 µM (active) in the assay with CP252; 11.2 µM (active) in the assay with CP265; 11.2 µM (active) with CP286; 7.08 µM (active) in the assay with Dd2. Also, the Potency in the assay on ECU was 3.55 µM (active); in the assay with FAB9, 8.91 µM (active).
Take `CC1CN(c2c(F)c(N)c3c(=O)c(C(=O)O)cn(C4CC4)c3c2F)CC(C)N1` (stereo not drawn): the Potency result (in assay [1]; in the assay with 3D7; with ATS189; with CP185; with CP191; in the assay on CP192) was “inactive” in each case. For the same compound, the Potency result in the assay on CP194, with CP211, in the assay with CP217, in the assay with CP238, in the assay on CP252 and in the assay on CP262 was “inactive” in each case. In addition, the Potency result in the assay with CP265, with CP269, in the assay with CP286, in the assay with CP329, with Dd2 and in the assay with ECU was “inactive” throughout. In the assay on FAB9, the Potency result is “inactive”. Also, the activity, negative = inhibition in assay [2] (parasite line A) is -2.02%; in [2] (parasite line B) it was 11%.
Take `CC(CN1CC(=O)NC(=O)C1)N1CC(=O)NC(=O)C1` (stereo not drawn): the Potency result (in assay [1]; with 3D7; in the assay with ATS189; in the assay on CP185; in the assay on CP191; in the assay with CP194) was “inactive” each time. Also, the Potency entry in the assay on CP211, in the assay with CP217, in the assay on CP238, in the assay with CP252, in the assay on CP262 and with CP265 was “inactive” each time. Besides, the Potency entry in the assay on CP269, with CP286, in the assay with CP329, in the assay on Dd2, with ECU and with FAB9 was “inactive” in each case. Moreover, the activity, negative = inhibition in assay [2] (parasite line A) was 1.79%; in assay [2] (parasite line B), 0.945%.
Turning to `C=C1/C(=C\C=C2/CCC[C@]3(C)[C@@H]([C@H](C)/C=C/[C@@H](O)C4CC4)CC[C@@H]23)C[C@@H](O)C[C@@H]1O`, the Potency result (in [1]; in the assay on 3D7; in the assay with ATS189; in the assay on CP185; in the assay with CP191; with CP192) was “inactive” throughout. In addition, the Potency entry in the assay on CP194, in the assay with CP211, with CP217, in the assay with CP238, in the assay on CP252 and in the assay with CP262 was “inactive” each time. Further, the Potency result with CP269, with CP286, in the assay on CP329, with Dd2, with ECU and in the assay on FAB9 was “inactive” each time. The results for the activity, negative = inhibition in assay [2] (parasite line A) and in assay [2] (parasite line B) were -4.72% and -23.6%, respectively.
